DT40 TDP1 CPT – qHTS for Inhibitors of human tyrosyl-DNA phosphodiesterase 1 (TDP1): qHTS in cells in presence of CPT. chicken DT40 Tdp1-/-;hTDP1 cells + 20 nM CPT, ATP luminescence, 48 h. Potency, µM (doses to about 46.2 µM), for inactives: at the highest dose activity change, negative = growth inhibition, actives largely listed as inhibitors. 420,000 compounds, 12% hits. AID 686979, 2013; note: potency is the fitted concentration of half-maximal effect; nearly all actives have a fitted effect of over 55% in size
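Chicken DT40 Tdp1-/- cells complemented with human TDP1, 400 cells/well, exposed to compounds plus 20 nM camptothecin for at least 48 h at 37 C; viability read as ATP content by CellTiter-Glo luminescence.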
Six1-Eya2 blk – qHTS Assay for Inhibitors of the Six1/Eya2 Interaction. Homeobox protein SIX1 (Homo sapiens) + Protein phosphatase EYA2 (Homo sapiens), …. 360,000 compounds, 0.56% hits. AID 651725, 2012. activity change, % (no concentration beside the values). AlphaScreen GST-Six1/His-Eya2 binding, biochemical; stronger effect = lower value; in the data active = activity change below about -65%; inconclusive = mostly about -30% to -63%
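Compounds are tested against tagged Six1 and Eya2 proteins bridged by glutathione donor and nickel acceptor beads; after a one-hour incubation at 37 °C without light, AlphaScreen emission is recorded.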
CtBP-E1A blk – qHTS Assay for Inhibitors of the CtBP/E1A Interaction. CtBP / adenovirus E1A interaction (AlphaScreen). AlphaScreen GST-E1A/His-CtBP binding, 1536-well; stronger effect = lower value. activity change, % (concentration not given with the values). 340,000 compounds, 0.49% hits. AID 651724, 2012; in the data active = activity change below about -65%; inconclusive = mostly about -30% to -63%
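Steps: dispense buffer (Tris pH 8.0, NaCl 300 mM, TCEP 1 mM, BSA, Tween 20); add 5X protein mix (GST-E1A, His-CtBP, 125 nM each); pin 23 nL compound; 2 h at 37 °C, dark; add 5X beads (50 ug/mL); 1 h; read.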
TDP1 cell noCPT – qHTS for Inhibitors of human tyrosyl-DNA phosphodiesterase 1 (TDP1): qHTS in cells in absence of CPT. DT40 Tdp1-/- hTDP1 cells, no CPT, ATP luminescence, 48 h. Potency, µM (top dose mostly 46.2 µM), for inactives: at the top dose activity change, negative = growth inhibition, most hits filed as inhibitors. 420,000 compounds, 15% hits. AID 686978, 2013; note: potency is the fitted concentration of half-maximal effect; nearly all actives have a fitted effect of over 55% in size
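DT40 Tdp1-/-;hTDP1 cells, no CPT (DMSO vehicle only), 400 cells/well; compounds pin-transferred; ≥48 hr, 37 °C; CellTiter-Glo 30 min RT dark, luminescence read.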
IL-1B inflam inh – qHTS for Inhibitors of Inflammasome Signaling: IL-1-beta AlphaLISA Primary Screen; THP-1 LPS/ATP IL-1B secretion, AlphaLISA, 16 h; stronger effect = lower value; activity change, % at 57.5 µM; 360,000 compounds, 4.7% hits; AID 743279, 2014; in the data active = activity change below about -50%; inconclusive = mostly about -30% to -49%
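Secreted IL-1B measured by AlphaLISA bead assay after 16 h compound exposure of THP-1 cells; compounds (final up to 57.5 uM) added 1 h before LPS (250 ng/mL) and ATP (1.25 mM) stimulation; lower signal means less secretion.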
TDP1 block – qHTS Assay for Inhibitors of Tyrosyl-DNA Phosphodiesterase (TDP1). recombinant TDP1, AlphaScreen DNA substrate cleavage. Potency, µM (top dose mostly 130 µM), for the others: top-dose activity change, negative = inhibition, actives largely listed as inhibitors. 350,000 compounds, 0.28% hits; note: potency is the fitted concentration of half-maximal effect; nearly all actives have a fitted effect of over 40% in size
Target sequence (Q9NUW8 whole entry, looked up): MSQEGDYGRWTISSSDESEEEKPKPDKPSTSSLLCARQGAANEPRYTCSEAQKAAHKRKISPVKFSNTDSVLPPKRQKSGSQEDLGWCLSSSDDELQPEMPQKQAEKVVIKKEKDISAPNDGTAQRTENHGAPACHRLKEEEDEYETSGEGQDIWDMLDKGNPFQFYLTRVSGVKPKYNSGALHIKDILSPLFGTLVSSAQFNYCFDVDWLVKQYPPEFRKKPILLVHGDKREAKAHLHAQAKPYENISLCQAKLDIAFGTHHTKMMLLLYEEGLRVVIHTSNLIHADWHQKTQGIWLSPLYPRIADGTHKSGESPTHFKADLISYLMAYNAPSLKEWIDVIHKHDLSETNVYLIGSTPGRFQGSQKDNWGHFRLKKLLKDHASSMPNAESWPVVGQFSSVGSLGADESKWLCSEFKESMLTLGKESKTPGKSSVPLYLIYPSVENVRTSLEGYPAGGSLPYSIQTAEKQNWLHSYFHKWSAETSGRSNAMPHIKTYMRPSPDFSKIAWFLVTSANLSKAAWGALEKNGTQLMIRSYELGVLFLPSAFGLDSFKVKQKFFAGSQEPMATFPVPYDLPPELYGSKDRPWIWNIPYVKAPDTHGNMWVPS
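Steps: enzyme plus compound, 15 min RT; add biotin/phosphotyrosine-FITC oligonucleotide (15 nM final), react 5 min; add donor/acceptor beads (10 ug/ml final), 10 min; read AlphaScreen. Tdp1 at 1 nM final.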
An asterisk follows results filed as active; i = inactive; ? = inconclusive; / = no result given; [ ] = dose if it differs, or a comment. Only some compounds are listed: those with a hit (about 18% of all), similar ones and a draw of the others. Unless noted, calls come from the whole dose curve; as a rule, active = well fitted curve in the direction sought with a large enough effect; inconclusive = small, poorly fitted or top-dose-only effect, or another doubt; inactive = no such curve, though single readings can be large; an effect the other way counts as inactive or inconclusive. % is set by controls: 0 for no effect and ±100 for the full control effect.

SMILES | DT40 TDP1 CPT | Six1-Eya2 blk | CtBP-E1A blk | TDP1 cell noCPT | IL-1B inflam inh | TDP1 block
COc1ccc(-c2cc(CNc3nc(NC(C)C)nc4cc(-c5ccccc5)sc34)on2)cc1 | 4.1µM* | 1 | -1 | 3.7µM* | -107* | /
CCOC(=O)N1CCC(NC(=O)CSCc2nc(-c3sccc3C)oc2C)CC1 | ? | 20 | -8 | ? | -12 | 1%
O=C(CCCN1C(=O)c2cccnc2C1=O)Nc1ccc(F)cc1Cl | -4% | -4 | -6 | 15% | 22 | /
O=C(COc1ccc(-n2cnnn2)cc1)Nc1cc(Cl)cc(Cl)c1 | -22% | 7 | -3 | ? | 1 | -12%
Cc1nc(Nc2cccc(C(C)O)c2)c2nnn(Cc3ccc(F)cc3)c2n1 (configuration not stated) | ? | -2 | -5 | ? | -12 | 0%
COc1ccc(-c2nc(SCC(=O)Nc3cccc(C(C)=O)c3)n[nH]2)cc1 | ? | / | / | ? | / | 5%
Cn1c(=O)n(C)c2cc([N+](=O)[O-])c(N3CCN(C(=O)c4ccc(Cl)cc4)CC3)cc21 | ? | 0 | 41 | ? | -80* | 2%
COc1ccc(CC(=O)NCc2ccc(-n3cccc3)cc2)cc1OC | 2.3µM* | -11 | 0 | 2.3µM* | 21 | /
Cc1nc2cncc(Br)c2n1C | -24% | 1 | -1 | ? | -3 | 0%
Cc1cc(-n2c(C)c3c(C)nnc(C)c3c2C)ccc1N | 8.2µM* | -9 | 0 | ? | / | 1%
CCC1CCCCN1CCCNC(=O)c1cn(CC(C)C)c(=O)c2cc(OC)c(OC)cc12 (configuration not stated) | 1% | -12 | -14 | 1.8µM* | ? | 6%
CCOc1ccc(N2CC(NC(=O)c3cccs3)CC2=O)cc1 (configuration not stated) | -4% | / | / | -14% | / | 5%
O=C(Nc1ccccc1C(=O)N1CCOCC1)c1cc2ccccc2o1 | -22% | 2 | 5 | 2% | 12 | 3%
Cc1cc(C)n2nc(CNS(=O)(=O)c3cccc([N+](=O)[O-])c3)nc2n1 | 7% | 3 | -2 | 1% | 9 | 2%
CCCOc1ccc(NC(=O)CC2C(=O)N(c3ccc(Cl)cc3)C(=O)N2CCc2ccncc2)cc1 (configuration not stated) | ? | / | / | 26µM* | / | 8%
C[C@]12c3[nH]c4ccccc4c3CCN1C(=O)C(CC(=O)NCc1cccc(C(F)(F)F)c1)C[C@@H]2C(=O)N1CCOCC1 (some centres not stated) | ? | -16 | -2 | ? | ? | 3%
COC(=O)c1c(-c2cccs2)csc1NC(=O)CN1CCOCC1 | -30% | -1 | -1 | ? | ? | 7%
N#C/C(=C\c1ccc(O)cc1)C(=O)NCc1ccccc1 | ? | -6 | -11 | -4% | -63* | /
O=S(=O)(c1ccc(F)c(F)c1)N1CCC2(CC1)OCCO2 | 20% | -1 | -7 | 6% | 22 | 2%
COC(=O)Nc1cc(C)n(-c2ccccc2)n1 | 8% | -10 | 4 | -10% | 14 | -3%
CCCCN1C(=O)/C(=C/C=C2\SCCN2C)SC1=S | ? | ? | 6 | -71% | -50* | 14%
Cc1ccc(S(=O)(=O)c2cn(C)c3cc(N4CCCC(C)C4)c(F)cc3c2=O)c(C)c1 (configuration not stated) | 23µM* | / | / | 23µM* | / | 5%
Cc1ccc2nc(C(C)(C)C)c(Cc3ccsc3)n2c1 | ? | 3 | -1 | 18µM* | 19 | /
Cc1ccc(NC(=O)/C(C#N)=C/c2ccccc2Cl)cc1C | 26µM* | / | / | 26µM* | / | 10%
BrC(=C\c1ccccc1)/C=N/Nc1nc(N2CCOCC2)nc(N2CCOCC2)n1 | 2.3µM* | -4 | -12 | 13µM* | -129* | 5%
SMILES | DT40 TDP1 CPT | Six1-Eya2 blk | CtBP-E1A blk | TDP1 cell noCPT | IL-1B inflam inh | TDP1 block
COc1ccccc1NC(=O)CS(=O)(=O)c1cn(CC(=O)N(C(C)C)C(C)C)c2ccccc12 | ? | -2 | -5 | ? | -5 | /
C=CCc1ccccc1OCC(O)CN(C(C)C)C(C)C (configuration not stated) | -24% | 2 | -1 | 23µM* | -17 | 4%
CCS(=O)(=O)N1CCC(C(=O)NCCc2ccccc2)CC1 | 1% | -2 | 6 | -5% | 5 | -1%
CN(C(=O)c1cccc(NC(=O)C2CCN(C(=O)OC(C)(C)C)CC2)c1)C1CCCCC1 | 21µM* | 1 | 0 | 13µM* | 3 | 1%
COc1cc(S(=O)(=O)NCCCn2ccnc2)ccc1F | 0% | -8 | / | -18% | 2 | /
COc1ccc(-c2nc3ccccc3n2Cc2ccc(Cl)cc2)cc1 | 21µM* | / | / | 21µM* | / | /
O=C(Cn1nnc2ccccc21)N/N=C\C=C\c1ccccc1 | 0% | -4 | -9 | -10% | -9 | 0%

Source: PubChem (National Center for Advancing Translational Sciences (NCATS))
